Values joined by “and” are separate entries in the source; they are usually repeats but may differ in a detail not shown here. Equal values may be shown once. Inconclusive results are not listed. The source holds several records for some structures; these can differ, active in one and inactive in another. Active and inactive are the calls of the source. Calls follow the shape of the dose curve; as a rule, active = well fitted inhibition curve with a large enough effect; inconclusive = small, poorly fitted or top-dose-only effect; inactive = flat fitted curve, though single readings scatter.
How the values were obtained:
CRL-7250 = normal cell line; test: Cytotoxic Profiling of Annotated Libraries Using Quantitative High-Throughput Screening (AID 1296008); conditions: Five cell lines viability, CellTiter-Glo ATP luminescence, 48-72 h; max response: active compounds read low; as to max response: % is scaled to controls: 0 for no effect and ±100 for the full control effect
Method in brief: (§1)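 Cells exposed to compounds for 48 or 72 hr at 37 degrees Celsius. Viability read as ATP-coupled luminescence with CellTiter-Glo after 10 min at room temperature.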

HEK293 = test: as above; conditions: Five cell lines viability, CellTiter-Glo ATP luminescence, 48-72 h; max response: active compounds read low
Method in brief: as §1

HaCat = test: as above; conditions: Five cell lines viability, CellTiter-Glo ATP luminescence, 48-72 h; max response: active compounds read low
Method in brief: as §1

KB-3-1 = test: as above; conditions: Five cell lines viability, CellTiter-Glo ATP luminescence, 48-72 h; max response: active compounds read low
Method in brief: as §1

GB4 = test: qHTS profiling for inhibitors of Plasmodium falciparum proliferation (AID 504749); conditions: P. falciparum in erythrocytes, SYBR Green DNA, 72 h; series mostly up to 28.7 µM
Method in brief: (§2)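 P. falciparum-infected erythrocytes (0.3% parasitemia, 2.5% hematocrit) incubated with compound 72 h at 37 C, 5% CO2. Parasite DNA detected by SYBR Green after lysis, overnight at room temperature; normalised to 0.29 uM artemisinin and DMSO.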

HB3 = test: as above; conditions: P. falciparum in erythrocytes, SYBR Green DNA, 72 h; series mostly up to 28.7 µM
Method in brief: as §2

ICS = test: as above; conditions: P. falciparum in erythrocytes, SYBR Green DNA, 72 h; series mostly up to 28.7 µM
Method in brief: as §2

JCK = test: as above; conditions: P. falciparum in erythrocytes, SYBR Green DNA, 72 h; series mostly up to 28.7 µM
Method in brief: as §2

N140 = test: as above; conditions: P. falciparum in erythrocytes, SYBR Green DNA, 72 h; series mostly up to 28.7 µM
Method in brief: as §2

P93_24 = test: as above; conditions: P. falciparum in erythrocytes, SYBR Green DNA, 72 h; series mostly up to 28.7 µM
Method in brief: as §2

P94_40 = test: as above; conditions: P. falciparum in erythrocytes, SYBR Green DNA, 72 h; series mostly up to 28.7 µM
Method in brief: as §2

PAD = test: as above; conditions: P. falciparum in erythrocytes, SYBR Green DNA, 72 h; series mostly up to 28.7 µM
Method in brief: as §2

PC15 = test: as above; conditions: P. falciparum in erythrocytes, SYBR Green DNA, 72 h; series mostly up to 28.7 µM
Method in brief: as §2

PC26 = test: as above; conditions: P. falciparum in erythrocytes, SYBR Green DNA, 72 h; series mostly up to 28.7 µM
Method in brief: as §2

PC49 = test: as above; conditions: P. falciparum in erythrocytes, SYBR Green DNA, 72 h; series mostly up to 28.7 µM
Method in brief: as §2

SC27B = test: as above; conditions: P. falciparum in erythrocytes, SYBR Green DNA, 72 h; series mostly up to 28.7 µM
Method in brief: as §2

TAB109 = test: as above; conditions: P. falciparum in erythrocytes, SYBR Green DNA, 72 h; series mostly up to 28.7 µM
Method in brief: as §2

TAB113 = test: as above; conditions: P. falciparum in erythrocytes, SYBR Green DNA, 72 h; series mostly up to 28.7 µM
Method in brief: as §2

TAB165 = test: as above; conditions: P. falciparum in erythrocytes, SYBR Green DNA, 72 h; series mostly up to 28.7 µM
Method in brief: as §2

W2 = test: as above; conditions: P. falciparum in erythrocytes, SYBR Green DNA, 72 h; series mostly up to 28.7 µM
Method in brief: as §2
Also: nearly all actives have a fitted effect of over 60% in size.
Potency is read from the fitted curve at half-maximal effect.

NC(=O)c1ncn([C@@H]2O[C@H](CO)[C@@H](O)[C@H]2O)c1N
inactive: max response (CRL-7250) -9.1% | max response (HEK293) -5.61% | max response (HaCat) -15% | max response (KB-3-1) 12%

O=c1[nH]cnc2c1ncn2[C@@H]1O[C@H](CO)[C@@H](O)[C@H]1O
inactive: max response (CRL-7250) -10.1% and -4.73% | max response (HEK293) 3.98% | outcome (HEK293) | outcome (HaCat) | max response (KB-3-1) 7.98% | outcome (KB-3-1)

OC[C@H]1O[C@@H](O[C@@H]2[C@@H](CO)O[C@](O)(CO)[C@H]2O)[C@H](O)[C@@H](O)[C@H]1O
inactive: max response (CRL-7250) -1.41% | outcome (HEK293) | outcome (HaCat) | max response (KB-3-1) -20%

CCOC(=O)[C@H](CCc1ccccc1)N[C@@H](C)C(=O)N1C(=O)N(C)C[C@H]1C(=O)O
inactive: Potency (GB4) | Potency (HB3) | Potency (ICS) | Potency (JCK) | Potency (N140) | Potency (P93_24) | Potency (P94_40) | Potency (PAD) | Potency (PC15) | Potency (PC26) | Potency (PC49) | Potency (SC27B) | Potency (TAB109) | Potency (TAB113) | Potency (TAB165) | Potency (W2) | max response (CRL-7250) 1.6% | outcome (CRL-7250) | max response (HEK293) -1.24% | outcome (HEK293) | max response (HaCat) 0.859% | outcome (HaCat) | max response (KB-3-1) 5.5% and 4.49%

C[C@]12CC[C@@H]3c4ccc(O)cc4CC[C@H]3[C@@H]1CC[C@@H]2OC(=O)CCC1CCCC1
inactive: max response (CRL-7250) -19.6% | outcome (CRL-7250) | max response (HEK293) -8.4% | outcome (HaCat) | max response (KB-3-1) -5.64% and 15.4%

CC(C(O)c1ccc(O)cc1)N1CCC(Cc2ccccc2)CC1 (configuration not stated)
inactive: Potency (PC49) | max response (CRL-7250) -1.07% | outcome (CRL-7250) | max response (HaCat) -22.6% | outcome (HaCat) | max response (KB-3-1) -5.14% | outcome (KB-3-1)
active: Potency (GB4) 7.57 µM | Potency (P93_24) 11.2 µM | Potency (TAB165) 8.91 µM | Potency (W2) 4.26 µM

CN1CCOC(c2ccccc2)c2ccccc2C1 (configuration not stated)
inactive: max response (CRL-7250) 2.8% | outcome (CRL-7250) | max response (HEK293) -2.69% | outcome (HEK293) | max response (HaCat) -15.1% and -5.19% | max response (KB-3-1) -9.99% and 4.82%

O=C1N=C(O)CN1/N=C/c1ccc(-c2ccc([N+](=O)[O-])cc2)o1
inactive: outcome (CRL-7250) | max response (HEK293) -11.3% | outcome (HaCat) | max response (KB-3-1) 4.36%

Cn1c(=O)c2c(ncn2CC2OCCO2)n(C)c1=O
inactive: Potency (GB4) | Potency (HB3) | Potency (ICS) | Potency (JCK) | Potency (N140) | Potency (P93_24) | Potency (P94_40) | Potency (PAD) | Potency (PC15) | Potency (PC26) | Potency (PC49) | Potency (SC27B) | Potency (TAB109) | Potency (TAB113) | Potency (TAB165) | Potency (W2) | max response (CRL-7250) -4.54% and 1.94% | outcome (HEK293) | max response (HaCat) -3.76% | outcome (HaCat) | max response (KB-3-1) 6.93% and 8.78%

CCOc1nc2cccc(C(=O)O)c2n1Cc1ccc(-c2ccccc2-c2nn[nH]n2)cc1
inactive: Potency (GB4) | Potency (HB3) | Potency (JCK) | Potency (P93_24) | Potency (PAD) | Potency (PC15) | Potency (PC49) | Potency (TAB109) | max response (CRL-7250) -0.772% | outcome (CRL-7250) | max response (HEK293) -7.13% and 4.6% | max response (HaCat) -22.9% and -2.42% | max response (KB-3-1) -0.374% and 6.58%
active: Potency (SC27B) 11.2 µM

CCCCC/C(C=O)=C\c1ccccc1
inactive: max response (CRL-7250) -6.23% | outcome (HEK293) | max response (HaCat) 1.14% | max response (KB-3-1) -6.5%

Cc1cc(C(C#N)c2ccc(Cl)cc2)c(Cl)cc1NC(=O)c1cc(I)cc(I)c1O (configuration not stated)
inactive: Potency (GB4) | Potency (HB3) | Potency (ICS) | Potency (JCK) | Potency (N140) | Potency (P93_24) | Potency (P94_40) | Potency (PAD) | Potency (PC15) | Potency (PC26) | Potency (PC49) | Potency (SC27B) | Potency (TAB109) | Potency (TAB113) | Potency (TAB165) | max response (CRL-7250) -2.5% | outcome (CRL-7250) | max response (HEK293) -12.9% | max response (HaCat) -17.7% | outcome (HaCat) | outcome (KB-3-1)
active: Potency (HEK293) 23.7 µM

CCN(CC)C(=O)Nc1ccc(OCC(O)CNC(C)(C)C)c(C(C)=O)c1 (configuration not stated)
inactive: max response (CRL-7250) -2.26% and 4.22% | max response (HEK293) -6.49% | outcome (HEK293) | outcome (HaCat) | max response (KB-3-1) 3.46% and 6.71%

CCN(CC)CCNC(=O)c1cc(Cl)c(N)cc1OC
inactive: Potency (GB4) | Potency (HB3) | Potency (ICS) | Potency (JCK) | Potency (N140) | Potency (P93_24) | Potency (P94_40) | Potency (PAD) | Potency (PC15) | Potency (PC26) | Potency (PC49) | Potency (SC27B) | Potency (TAB109) | Potency (TAB113) | Potency (TAB165) | Potency (W2) | max response (CRL-7250) 0.565% | max response (HEK293) -1.38% | outcome (HEK293) | max response (HaCat) 1.24% | outcome (HaCat) | max response (KB-3-1) 7.45% | outcome (KB-3-1)

Source: PubChem BioAssay (NCATS)
